# In the supplement of paper PMC8728848:
# The full list was thinned out, with the strongest signals kept by preference.
# B1: HBHA-Rv (Mycobacterium tuberculosum), P0A5P6 (protein)
# chain: MAENSNIDDIKAPLLAALGAADLALATVNELITNLRERAEETRTDTRSRVEESRARLTKLQEDLPEQLTELREKFTAEELRKAAEGYLEAATSRYNELVERGEAALERLRSQQSFEEVSARAEGYVDQAVELTQEALGTVASQTRAVGERAAKLVGIELPKKAAPAKKAAPAKKAAPAKKAAAKKAPAKKAAAKKVTQK
# Assays:
# Assay in all cases: glycan array binding signal (z-score within array); higher = stronger binding
# Conditions in all cases: glycan notation: IUPAC condensed, linker removed
# [1] = biological target: Gal3S6S(b1-4)GlcNAc6S
# Procedure, shortened: (§1)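 The binding signal is a Z-score computed within each array. Data were drawn from 3228 arrays in the Consortium for Functional Glycomics database, restricted to those with a known protein sequence. Scores were averaged over arrays of the same protein sequence at different concentrations or buffers, and over linkers, and negative values can be taken as non-binding.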
# [2] = biological target: Gal6S(b1-4)Glc
# Procedure, shortened: as §1
# [3] = biological target: Gal6S(b1-4)GlcNAc6S
# Procedure, shortened: as §1
# [4] = biological target: Glc(b1-6)Glc
# Procedure, shortened: as §1
# [5] = biological target: GlcNAc(b1-2)[GlcNAc(b1-6)]Man(a1-6)[GlcNAc(b1-4)][GlcNAc(b1-2)Man(a1-3)]Man(b1-4)GlcNAc(b1-4)GlcNAc
# Procedure, shortened: as §1
# [6] = biological target: GlcNAc(b1-3)Gal(b1-4)GlcNAc(b1-2)Man(a1-3)[GlcNAc(b1-3)Gal(b1-4)GlcNAc(b1-2)Man(a1-6)]Man(b1-4)GlcNAc(b1-4)GlcNAc
# Procedure, shortened: as §1
# [7] = biological target: GlcNAc(b1-3)Gal(b1-4)GlcNAc(b1-2)Man(a1-3)[GlcNAc(b1-3)Gal(b1-4)GlcNAc(b1-2)Man(a1-6)]Man(b1-4)GlcNAc(b1-4)[Fuc(a1-6)]GlcNAc
# Procedure, shortened: as §1
# [8] = biological target: GlcNAc(b1-3)Gal(b1-4)GlcNAc(b1-3)Gal(b1-4)GlcNAc(b1-3)Gal(b1-4)GlcNAc(b1-2)Man(a1-3)[GlcNAc(b1-3)Gal(b1-4)GlcNAc(b1-3)Gal(b1-4)GlcNAc(b1-3)Gal(b1-4)GlcNAc(b1-2)Man(a1-6)]Man(b1-4)GlcNAc(b1-4)[Fuc(a1-6)]GlcNAc
# Procedure, shortened: as §1
# [9] = biological target: GlcNAc(b1-3)Gal(b1-4)GlcNAc(b1-3)Gal(b1-4)GlcNAc(b1-3)Gal(b1-4)GlcNAc(b1-2)[GlcNAc(b1-3)Gal(b1-4)GlcNAc(b1-3)Gal(b1-4)GlcNAc(b1-3)Gal(b1-4)GlcNAc(b1-6)]Man(a1-6)[GlcNAc(b1-3)Gal(b1-4)GlcNAc(b1-3)Gal(b1-4)GlcNAc(b1-3)Gal(b1-4)GlcNAc(b1-2)Man(a1-3)]Man(b1-4)GlcNAc(b1-4)[Fuc(a1-6)]GlcNAc
# Procedure, shortened: as §1
# [10] = biological target: GlcNAc(b1-4)GlcNAc
# Procedure, shortened: as §1
# [11] = biological target: GlcNAc(b1-4)GlcNAc(b1-4)GlcNAc(b1-4)GlcNAc(b1-4)GlcNAc
# Procedure, shortened: as §1
# [12] = biological target: GlcNAc(b1-4)GlcNAc(b1-4)GlcNAc(b1-4)GlcNAc(b1-4)GlcNAc(b1-4)GlcNAc
# Procedure, shortened: as §1
# [13] = biological target: Kdn(a2-3)Gal(b1-4)[Fuc(a1-3)]GlcNAc
# Procedure, shortened: as §1
# [14] = biological target: Man(a1-2)Man(a1-3)[Man(a1-2)Man(a1-6)]Man(a1-6)[Man(a1-2)Man(a1-2)Man(a1-3)]Man(b1-4)GlcNAc(b1-4)GlcNAc
# Procedure, shortened: as §1
# [15] = biological target: Man(a1-2)Man(a1-6)[Man(a1-3)]Man(a1-6)[Man(a1-2)Man(a1-2)Man(a1-3)]Man(b1-4)GlcNAc(b1-4)GlcNAc
# Procedure, shortened: as §1
# [16] = biological target: Neu5Ac(a2-3)Gal(b1-3)GalNAc
# Procedure, shortened: as §1
# [17] = biological target: Neu5Ac(a2-3)Gal(b1-3)GlcNAc(b1-2)Man(a1-3)[Neu5Ac(a2-3)Gal(b1-3)GlcNAc(b1-2)Man(a1-6)]Man(b1-4)GlcNAc(b1-4)GlcNAc
# Procedure, shortened: as §1
# [18] = biological target: Neu5Ac(a2-3)Gal(b1-4)GlcNAc(b1-2)Man
# Procedure, shortened: as §1
# [19] = biological target: Neu5Ac(a2-3)Gal(b1-4)GlcNAc(b1-2)Man(a1-3)[Neu5Ac(a2-3)Gal(b1-4)GlcNAc(b1-2)Man(a1-6)]Man(b1-4)GlcNAc(b1-4)[Fuc(a1-6)]GlcNAc
# Procedure, shortened: as §1
# [20] = biological target: Neu5Ac(a2-3)Gal(b1-4)GlcNAc(b1-3)Gal(b1-4)GlcNAc(b1-2)Man(a1-3)[Neu5Ac(a2-3)Gal(b1-4)GlcNAc(b1-3)Gal(b1-4)GlcNAc(b1-2)Man(a1-6)]Man(b1-4)GlcNAc(b1-4)GlcNAc
# Procedure, shortened: as §1
# [21] = biological target: Neu5Ac(a2-3)Gal(b1-4)GlcNAc(b1-6)[Gal(b1-3)]GalNAc
# Procedure, shortened: as §1
# [22] = biological target: Neu5Ac(a2-3)Gal(b1-4)[Fuc(a1-3)]GlcNAc
# Procedure, shortened: as §1
# [23] = biological target: Neu5Ac(a2-3)Gal6S(b1-4)[Fuc(a1-3)]GlcNAc
# Procedure, shortened: as §1
# [24] = biological target: Neu5Ac(a2-6)Gal(b1-4)GlcNAc(b1-2)Man(a1-3)[Gal(b1-4)GlcNAc(b1-2)Man(a1-6)]Man(b1-4)GlcNAc(b1-4)GlcNAc
# Procedure, shortened: as §1
# [25] = biological target: Neu5Ac(a2-6)Gal(b1-4)GlcNAc(b1-2)Man(a1-3)[Neu5Ac(a2-3)Gal(b1-4)GlcNAc(b1-2)Man(a1-6)]Man(b1-4)GlcNAc(b1-4)GlcNAc
# Procedure, shortened: as §1
# [26] = biological target: Neu5Ac(a2-6)Gal(b1-4)GlcNAc(b1-2)Man(a1-6)[Man(a1-3)]Man(b1-4)GlcNAc(b1-4)GlcNAc
# Procedure, shortened: as §1
# [27] = biological target: Neu5Ac(a2-6)Gal(b1-4)GlcNAc(b1-3)Gal(b1-4)GlcNAc(b1-3)GalNAc
# Procedure, shortened: as §1
# [28] = biological target: Neu5Ac(a2-8)Neu5Ac(a2-3)[Gal(b1-3)GalNAc(b1-4)]Gal(b1-4)Glc
# Procedure, shortened: as §1
binder,measurement,setting,value
B1,glycan array binding signal (z-score),[1],1.29
same,glycan array binding signal (z-score),[2],1.36
same,glycan array binding signal (z-score),[3],0.203
same,glycan array binding signal (z-score),[4],0.495
same,glycan array binding signal (z-score),[5],-0.415
same,glycan array binding signal (z-score),[6],-0.423
same,glycan array binding signal (z-score),[7],-0.332
same,glycan array binding signal (z-score),[8],-0.455
same,glycan array binding signal (z-score),[9],-0.347
same,glycan array binding signal (z-score),[10],-0.292
same,glycan array binding signal (z-score),[11],4.22
same,glycan array binding signal (z-score),[12],3.44
same,glycan array binding signal (z-score),[13],-0.371
same,glycan array binding signal (z-score),[14],-0.264
same,glycan array binding signal (z-score),[15],1.09
same,glycan array binding signal (z-score),[16],1.62
same,glycan array binding signal (z-score),[17],-0.163
same,glycan array binding signal (z-score),[18],-0.023
same,glycan array binding signal (z-score),[19],-0.174
same,glycan array binding signal (z-score),[20],-0.297
same,glycan array binding signal (z-score),[21],-0.331
same,glycan array binding signal (z-score),[22],-0.199
same,glycan array binding signal (z-score),[23],0.273
same,glycan array binding signal (z-score),[24],-0.354
same,glycan array binding signal (z-score),[25],-0.42
same,glycan array binding signal (z-score),[26],-0.302
same,glycan array binding signal (z-score),[27],-0.379
same,glycan array binding signal (z-score),[28],1.55
